Molecules are shown by their SMILES. Hit rate of the full screen: of about 16,000 compounds, about 2,600 (16%) were called active. Inconclusive results (about 20%) are left out. Calls come from the whole dose curve; as a rule, active = well fitted curve in the direction sought with a large enough effect; inconclusive = small, poorly fitted or top-dose-only effect, or effect the other way; inactive = no such curve, though single readings can be large or run the other way. The list is a sample of the results. Some structures have more than one record in an assay (separate samples or runs), and their calls can disagree.
% is set by controls: 0 for no effect and ±100 for the full control effect.

Chain of Cytochrome P450 2D6 (Homo sapiens) (P10635 whole entry, looked up): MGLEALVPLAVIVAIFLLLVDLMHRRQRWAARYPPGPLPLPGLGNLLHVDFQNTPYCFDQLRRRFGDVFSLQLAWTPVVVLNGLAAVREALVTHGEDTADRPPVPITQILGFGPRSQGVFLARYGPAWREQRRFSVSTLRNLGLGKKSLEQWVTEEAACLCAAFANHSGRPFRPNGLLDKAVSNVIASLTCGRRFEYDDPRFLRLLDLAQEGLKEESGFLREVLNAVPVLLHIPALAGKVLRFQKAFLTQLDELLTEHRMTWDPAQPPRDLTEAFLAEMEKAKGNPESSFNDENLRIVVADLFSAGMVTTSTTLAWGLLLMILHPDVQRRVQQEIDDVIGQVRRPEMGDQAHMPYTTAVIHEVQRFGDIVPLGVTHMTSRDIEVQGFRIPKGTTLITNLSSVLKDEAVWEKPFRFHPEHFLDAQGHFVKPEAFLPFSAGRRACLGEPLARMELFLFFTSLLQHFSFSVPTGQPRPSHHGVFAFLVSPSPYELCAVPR

The assay has as its target Cytochrome P450 2D6 (Homo sapiens) (UniProt P10635). Kind of assay: Cytochrome panel assay with activity outcomes. The following applies: recombinant CYP, pro-luciferin dealkylation, luminescence, p450-cyp2d6; series mostly up to 57.1 µM.
As usually defined, the AC50 is the concentration giving half of the maximal activity seen. For `Cc1c(Cl)cnc(NC(=O)COC(=O)CCS(=O)(=O)c2ccccc2)c1Cl`, the AC50 result is “inactive”.
For `S=C(Nc1ccccc1)Nc1ccc(OCc2ccccc2)cc1`, the AC50 result is “inactive”.
Consider `CC(C)[C@]1(Cl)CC[C@@H]2[C@]3(C)CCC[C@@](C)(C(=O)O)[C@H]3C[C@H](Cl)[C@@]2(Cl)[C@H]1Cl`, for which the activity, negative = inhibition is 4.09% [at 11.4 µM] (inactive).
As for `CCOC(=O)[C@@]12C[C@@H]1/C(=N/O)c1ccccc1O2`, the AC50 result was “inactive”.
Consider `Cc1ccc(/C=C2\OC(=O)c3ccccc32)cc1`, for which the AC50 result is “inactive”.
For `O=C(Cc1csc(Nc2nc(=S)[nH]c3ccccc23)n1)NCc1cccc(Cl)c1`, the AC50 entry was “inactive”.
Turning to `Cn1c(=O)c(-c2ccccc2)nc2cnc(OCc3ccccc3)nc21`, the AC50 result is “inactive”.
For `CNC(=S)N1CCN(c2cccc(OC)c2)CC1`, the AC50 result was “inactive”.
Regarding `N#Cc1c2n(c3c(=S)nc[nH]c13)CCCCC2`, the AC50 entry is “inactive”.
On to `O=C(O)COc1c(Cl)cc(Cl)c2cccnc12`, for which the activity, negative = inhibition is 2.9% [at 11.4 µM] (inactive).
For the compound `CN(C)c1ccc(-c2ccc3ncnc(N4CCNCC4)c3c2)cc1`, the AC50 is 12.6 µM (active).
Same read-out and setting: with `CC12CCC(C(=O)Nc3ncc([N+](=O)[O-])s3)(OC1=O)C2(C)C` (stereo unspecified) the entry was “inactive”; with `COc1ccc(C(=O)N2CC3(CC(c4ccc(Cl)cc4)=NO3)C[C@H]2C(=O)NCC(N)=O)cc1` (stereo partly specified), “inactive”.
As for `COc1ccc(-n2c(=O)c(C)nc3cnc(OC)nc32)cc1`, the AC50 result is “inactive”.
With `CC(C)CO/N=C1/C[C@@H](O)[C@@H](O)[C@@H]2[C@@H]3C(=O)N(C[C@@H]4CCCO4)C(=O)[C@H]3CC[C@H]12`, the activity, negative = inhibition is -1.45% [at 11.4 µM] (inactive).
Turning to `COc1cccc([C@@H]2Oc3ccc(OC)cc3/C(=N/OC[C@@H](O)COCc3ccco3)[C@@H]2O)c1`, the activity, negative = inhibition was 5.07% [at 11.4 µM] (inactive).
As for `CCN1C(=O)C(CC(=O)Nc2ccc(Br)cc2)N(CCCc2ccccc2)C1=S` (stereo unspecified), the AC50 was 10 µM (active).
In the case of `CCCc1nnc(SCC(=O)N2CCCCC2C)n1CC1CCCO1` (stereo unspecified), the AC50 result is “inactive”.
Same read-out and setting: under `COc1ccc2[nH]cc(CCNc3ccnc(-c4ccc(N(C)C)cc4)n3)c2c1` stands 10 µM (active).
`O=C(N/N=C/c1ccc(O)cc1)c1ccc(COc2cc(Cl)ccc2Cl)o1`: the AC50 result is “inactive”.
For `COc1ccc(C(=O)NCS(=O)(=O)c2ccc(C)cc2)cc1`, the AC50 result was “inactive”.
As for `Cc1c(Br)c([N+](=O)[O-])nn1CC(=O)NCc1ccccn1`, the AC50 result is “inactive”.
As to `C=CCn1c(=O)c2c(nc(Br)n2Cc2ccccc2Cl)n(C)c1=O`, the AC50 entry was “inactive”.
Take `NCCSCCC(=O)O`: the activity, negative = inhibition was -2.86% [at 11.4 µM] (inactive).
For the compound `Cc1ccc2[nH]c(=O)c(NC(N)=S)nc2c1`, the AC50 result was “inactive”.
For the compound `N[C@H](C(=O)O)[C@@H]1[C@@H](C(=O)O)C1(F)F`, the AC50 was 0.1 µM (active).
For the compound `Cc1noc(C)c1C(=O)N1CCC2(CCCN(c3ccncc3)C2)CC1`, the AC50 result was “inactive”.
For the compound `COCC(=O)Oc1c(S(=O)(=O)c2ccc(C)cc2)c(C)nn1-c1ccccc1`, the AC50 result is “inactive”.
As to `COC(=O)N1CCC2(CC1)CCN(C(c1ccccc1)c1ccccc1)CC2`, the half-maximal activity concentration (AC50) is 7.94 µM (active).
On to `O=S(=O)(O)c1ccc2c(N=Nc3cccc4ccccc34)c(O)c(S(=O)(=O)O)cc2c1`, for which the activity, negative = inhibition was 5.03% [at 11.4 µM] (inactive).
On to `Cc1noc(C)c1-c1cncnc1N(C)Cc1ccco1`, for which the AC50 result was “inactive”.
Still for that read-out and setting: under `CCOc1ccc(NC(=O)c2nnn(CC(=O)Nc3ccccc3OC)c2N)cc1` stands “inactive”; under `O=c1c2ccccc2nc2n1CCC2`, “inactive”.
On to `CCc1ccc(NC(=O)CSc2nc3cc(C(=O)OC)ccc3c(=O)n2Cc2ccco2)cc1`, for which the AC50 entry is “inactive”.
As for `COc1ccc(Cc2nnc(NC(=O)Cn3cnc4c3c(=O)n(C)c(=O)n4C)s2)cc1OC`, the AC50 result is “inactive”.
With `CN(C)Cc1ccccc1-c1nc(N(C)Cc2ccco2)c2ccccc2n1`, the AC50 is 0.794 µM (active).
Regarding `CCCCN1C(=O)C(NC(=O)CC(C)C)(C(F)(F)F)C2=C1CC(C)(C)CC2=O` (stereo unspecified), the AC50 entry is “inactive”.
Turning to `CCC(Sc1ncccc1C(=O)O)C(=O)N1CCOCC1` (stereo unspecified), the AC50 entry is “inactive”.
As to `Cc1nn(C)cc1C(=O)NNC(=S)Nc1ccccc1`, the AC50 result was “inactive”.
With `O=c1cnc2cnc(Nc3ccccc3)nc2n1C[C@H]1CCCO1`, the AC50 entry was “inactive”.
With `Cc1cccc(OCC(=O)N/N=C\C=C\c2ccc3c(c2)OCO3)c1C`, the AC50 entry is “inactive”.
On to `Cc1cc(C)c(O)c(Cc2cccc(Cc3cc(C)cc(C)c3O)c2O)c1`, for which the activity, negative = inhibition was 12.6% [at 11.4 µM] (inactive).
In the case of `Cn1cccc1C(=O)N1CCC2(CC1)CN(C(=O)Nc1ccccc1)C2`, the AC50 result is “inactive”.
As for `COC(=O)c1ccccc1NC(=O)c1c(Br)cnn1C`, the AC50 entry was “inactive”.
Same read-out and setting: with `CC(C)NNC(=O)c1ccncc1` the entry was “inactive”; with `COc1ccccc1/C=C/C=N/N1CCN(Cc2cccc3ccccc23)CC1`, 7.94 µM (active).
On the same count and under the same terms, with `CC(=O)Nc1ccc(S(=O)(=O)N2CCN(c3nc(NC4CCCC4)c4ccccc4n3)CC2)cc1` the figure was 12.6 µM (active).
Consider `O=c1c(-c2ccc(F)cc2)nc2cncnc2n1C1CC1`, for which the AC50 result was “inactive”.
Still for that read-out and setting: with `COc1ccc(CNCCC(c2ccc(OC(C)C)cc2)C(C)C)cc1OC` (stereo unspecified) the figure was 0.251 µM (active).
Same read-out and setting: with `CCC#CCOCC(=O)Nc1ccccc1` the entry was “inactive”.
As to `Nc1c2c(nc3ccccc13)CCCC2`, the AC50 was 5.01 µM (active) and inactive.
Same read-out and setting: under `COc1ccc(Sc2nc3ccccc3n3c(C(F)(F)F)nnc23)cc1` stands “inactive”; under `COC(=O)c1[nH]c2cc(OC)ccc2c1NC(=O)c1nonc1C`, “inactive”.
Turning to `CC(=O)N1CCC(=O)N(C(C)C)c2ccccc21`, the AC50 is 3.16 µM (active).
Consider `O=C(NC(=S)Nc1cccc(Cl)c1N1CCCC1)c1ccc(-c2cccc([N+](=O)[O-])c2)o1`, for which the AC50 result is “inactive”.
In the case of `COC(=O)C/C=C\[C@@H](C)[C@@H](/C=N\OC[C@@H]1O[C@H](c2ccccc2)C=C[C@@H]1Oc1ccc(OC)cc1)NS(=O)(=O)c1ccc(C)cc1`, the activity, negative = inhibition is -14% [at 11.4 µM] (inactive).
For `O=C(c1ccccc1)c1ccc2n1CC[C@H]2C(=O)O`, the AC50 entry was “inactive”.
As to `O=C1C(CCS(=O)c2ccccc2)C(=O)N(c2ccccc2)N1c1ccccc1` (stereo unspecified), the activity, negative = inhibition was 2.11% [at 25.6 µM] (inactive).
On to `CCOC(=O)C1=C(C)NC(C)=C(C(=O)OC)[C@@H]1c1cccc([N+](=O)[O-])c1`, for which the AC50 entry is “inactive”.
Still for that read-out and setting: under `O=C1N=C(N2CCOCC2)S/C1=C/c1cccs1` stands “inactive”; under `CCNc1ncc2nc(C)c(=O)n(Cc3ccc(F)cc3)c2n1`, “inactive”.
Same read-out and setting: with `CCN(C(=O)c1cnc(N2CCN(c3ncccn3)CC2)c2ccccc12)c1cccc(Cl)c1` the figure was 10 µM (active).
Turning to `CS(=O)(=O)Nc1cccc(-c2nc(NCc3cccs3)c3ccccc3n2)c1`, the AC50 was 10 µM (active).
For `NNC(=O)CNc1cccc(Br)c1`, the activity, negative = inhibition was -9.21% [at 11.4 µM] (inactive).
Same read-out and setting: with `CCOC(=O)N/N=C1/C[C@@H](O)[C@@H](O)[C@@H]2[C@@H]3C(=O)N(C(C)(C)C)C(=O)[C@H]3CC[C@H]12` the figure was -1.55% [at 11.4 µM] (inactive).
Consider `COc1ccc(NC(=O)CCNS(=O)(=O)c2ccc3c(c2)c(=O)n(C)c(=O)n3C)cc1`, for which the AC50 result is “inactive”.
For the compound `Cc1ccc(-c2ccc(/C=N/N3C(=O)C4C5C=CC(C6CC56)C4C3=O)o2)c([N+](=O)[O-])c1` (stereo unspecified), the AC50 result is “inactive”.
With `Cc1nonc1NC(=O)OCCN1CCOC1=O`, the AC50 entry is “inactive”.
Same read-out and setting: with `O/N=C/c1cc(Cl)ccc1OCc1cccc2ccccc12` the figure was 15.8 µM (active); with `O=C1CCc2cc(OCCCCc3nnnn3C3CCCCC3)ccc2N1`, “inactive”; with `Cc1ccc(NC(=O)CCSc2nnc3ccccn23)cc1`, “inactive”.
Turning to `Cc1ccc(-n2[nH]c(C)c(C=Nc3ccc4[nH]c(=O)[nH]c4c3)c2=O)cc1C`, the AC50 result is “inactive”.
Take `C#C[C@@]1(O)CC[C@@H]2[C@@H]3CCC4=CC(=O)CC[C@@H]4[C@H]3CC[C@]21CC`: the AC50 result was “inactive”.
Consider `Cn1c(=O)c2[nH]cnc2n(C)c1=O`, for which the AC50 entry was “inactive”.
On to `O=C(N[C@@H](c1ccccc1)[C@@H]1C[C@H]1C(=O)NCc1ccccn1)OCc1ccccc1`, for which the AC50 entry is “inactive”.
Regarding `COc1ccc(CNc2ncnc3ccc(-c4ccccc4CN(C)C)cc23)c(OC)c1`, the AC50 is 1.26 µM (active).
For `COn1c(SCc2ccc(C)cc2C)nc2ccccc2c1=O`, the AC50 was 6.31 µM (active).
Same read-out and setting: with `CC(=O)C1=C(NC(=O)c2ccc(F)cc2)CC2C1C2(C)C` (stereo unspecified) the entry was “inactive”; with `CCN(CC)S(=O)(=O)c1ccc(C(=O)NC2=C(C(=O)OC)SCC2)cc1`, “inactive”; with `COc1cc2c(c(O)c1OC)C(=O)C(OC)CCC2` (stereo unspecified), “inactive”.
In the case of `CC1=NNC(=O)C1CCC(=O)N/N=C\c1ccccc1[N+](=O)[O-]` (stereo unspecified), the AC50 result is “inactive”.
For `O=c1cnc2cnc(N3CCOCC3)nc2n1C[C@H]1CCCO1`, the AC50 entry is “inactive”.
Consider `Cc1ccc(NC2c3ncccc3C(=O)N2Cc2ccc(F)cc2)cc1` (stereo unspecified), for which the AC50 entry was “inactive”.
In the case of `CN(C)C(N)=NCCC[C@H](N)C(=O)O`, the AC50 result was “inactive”.
As to `C=CCNC(=O)c1ccc(-c2nc(-c3ccc(Cl)c(Cl)c3)cs2)cc1`, the AC50 result was “inactive”.
With `O=C(CSC1=NCCN1)Nc1ccccc1`, the AC50 was 1.58 µM (active).
Consider `CC(=O)c1ccc(S(=O)(=O)NC(=O)NC2CCCCC2)cc1`, for which the AC50 result was “inactive”.
`C=CCN1C(=NC(=O)CC)SC2CS(=O)(=O)CC21` (stereo unspecified): the AC50 entry is “inactive”.
With `N#C/C(=C(/O)CN1CCCCC1)c1nc(-c2ccc(Cl)cc2)cs1`, the AC50 result was “inactive”.
Same read-out and setting: under `O=C(COC(=O)c1cccnc1)c1ccc(Cl)c(Cl)c1` stands 2.51 µM (active); under `CSc1nc(C)cc(SC(C(C)=O)C(=O)Nc2ccccc2)n1` (stereo unspecified), “inactive”.
With `COc1cccc(Cn2c(=O)c(CCc3ccccc3)nc3cncnc32)c1`, the AC50 entry is “inactive”.
Regarding `COc1ccc(CN[C@H](C)C(=O)O)cc1`, the activity, negative = inhibition is 6.89% [at 11.4 µM] (inactive).
With `CCN1CCN(C(=O)CCc2nc3ccccc3c(=O)[nH]2)CC1`, the AC50 entry was “inactive”.
Still for that read-out and setting: with `CN(C)c1ncc2nc(-c3ccccc3)c(=O)n(C)c2n1` the entry was “inactive”; with `COc1nc(C)nc(Cl)c1NC1=NCCN1`, “inactive”; with `CCn1c(/C=C2/C(=O)N(C)c3ccccc32)nc2ccccc2c1=O`, “inactive”.
Still for that read-out and setting: under `COCCNc1cc(-c2ccccc2C(F)(F)F)ncn1` stands “inactive”.
For the compound `Cc1noc(NS(=O)(=O)c2ccc(NC(=O)c3ccc(Br)o3)cc2)c1C`, the AC50 entry was “inactive”.
As for `CCCCNC(=O)C1C2C=CC3(CN(Cc4ccccc4Cl)C(=O)C13)O2` (stereo unspecified), the AC50 result is “inactive”.
For `CCOC(=O)CNC(=O)c1cccnc1`, the AC50 entry was “inactive”.

For the origin of these results see PubChem BioAssay AID1851 (National Center for Advancing Translational Sciences (NCATS), 2009).
